Assay outcomes: PubChem, National Center for Advancing Translational Sciences (NCATS)
BAZ2B block = BAZ2B (human) inhibition; Q9UIF8; AlphaScreen BAZ2B-H3K14Ac peptide displacement; Potency, µM (highest dose often 114 µM), for the others: top-dose activity change, negative = inhibition, most hits filed as inhibitors; 360,000 compounds, 4.4% hits; AID 504333; also: potency is read from the fitted curve at half-maximal effect; % is scaled to controls: 0 for no effect and ±100 for the full control effect; nearly all actives have a fitted effect of over 60% in size
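Protein-peptide AlphaScreen: BAZ2B 50 nM, b-H3K14Ac 50 nM, 1x PBS pH 7.4 + 0.01% Tween-20. Preincubation 30 min RT; cpd 30 min RT (top 110 uM); beads 20 min RT, light-protected.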
JMJD2A Tudor inh = JMJD2A Tudor domain (human) inhibition. AlphaScreen JMJD2A-Tudor / H3K4me3 peptide binding. Potency, µM (doses to about 114 µM), for inactives: at the highest dose activity change, negative = inhibition, usual class: inhibitors. 390,000 compounds, 4.4% hits. AID 504339; also: potency is read from the fitted curve at half-maximal effect; % is scaled to controls: 0 for no effect and ±100 for the full control effect; nearly all actives have a fitted effect of over 50% in size
PLK1 PBD inh = blocks phosphopeptide binding to human PLK1 polo-box domain; Plk1 PBD binding of FITC phosphopeptide, fluorescence polarization; 360,000 compounds, 2.8% hits; AID 720504; Potency, µM, for the others: max response, negative = inhibition, usual class: inhibitors; also: potency is read from the fitted curve at half-maximal effect; series mostly up to about 57 µM; % is scaled to controls: 0 for no effect and ±100 for the full control effect; nearly all actives have a fitted effect of over 65% in size
GCN5L2 inh = GCN5L2 (KAT2A) acetyltransferase inhibition; GCN5L2 HAT assay, ThioGlo1 CoA-SH fluorescence; Potency, µM (series often up to 58.9 µM), inactives show at the top dose activity change, negative = inhibition, usual class: inhibitors; 390,000 compounds, 0.21% hits; AID 504327; also: potency is read from the fitted curve at half-maximal effect; % is scaled to controls: 0 for no effect and ±100 for the full control effect
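GCN5L2 (20 nM) in 50mM HEPES pH 7.5, 0.1mM EDTA, 0.01% Tween-20 preincubated 15 min with compounds at room temperature. Reaction started with H3(1-25) 75uM, acetyl-CoA 70uM, ThioGlo1 50uM; CoA-thiol fluorescence (Ex340/Em540) read at 0 and 20 min.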
HP1b binding inh = inhibitors of HP1-beta chromodomain binding to methylated histone tails | P83916 | AlphaScreen HP1-beta / biotin-H3K9me3 peptide binding | 390,000 compounds, 0.56% hits | Potency, µM (series often up to 114 µM), for the others: at the top dose activity change, negative = inhibition, most hits filed as inhibitors; also: potency is read from the fitted curve at half-maximal effect; nearly all actives have a fitted effect of over 70% in size
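Compound inhibition of the preformed complex between 50 nM HP1-beta and 50 nM biotinylated H3K9me3 peptide was read by AlphaScreen. Buffer was PBS pH 7.4 with 0.01% Tween-20. Incubations ran 30 min at room temperature, with 10 ug/mL donor/acceptor beads.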
PI5P4K alpha inh = PI5P4K alpha (human) kinase inhibition; 330,000 compounds, 1.2% hits; PI5P4Kalpha enzyme, ADP-Glo luminescence, 60 min; stronger effect = lower value; P48426; max response, %; AID 652105; active = max response of -50% or lower; inconclusive = between -30% and -50%; inactive = -30% or higher; also: value at the top dose of about 77 µM; % is scaled to controls: 0 for no effect and ±100 for the full control effect
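qHTS, 1536-well: enzyme/substrate mix, compound by pin tool, 5 microM ATP final; RT 60 min; ADP-Glo reagents 1 (45 min) then 2 (30 min); luminescence.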
An asterisk follows results filed as active; ? = inconclusive; . = not tested or not shown; [ ] = another dose, or the depositor's remark. The list is not random: actives were taken first. Their share in the collection is about 7%. Unless noted, calls follow the shape of the dose curve; as a rule, active = well fitted curve in the direction sought with a large enough effect; inconclusive = small, poorly fitted or top-dose-only effect, or another doubt; inactive = no such curve, though single readings can be large; an effect the other way counts as inactive or inconclusive.

SMILES	BAZ2B block	JMJD2A Tudor inh	PLK1 PBD inh	GCN5L2 inh	HP1b binding inh	PI5P4K alpha inh
Cc1cc(=O)n2[nH]c(=O)c(N=Nc3ccccc3)c2[nH]1	?	?	-5%	?	9%	-19
COc1ccc(/C=C/C(=O)Nc2cccc(S(=O)(=O)NC3=NCCCCC3)c2)c(OC)c1	-4%	-15%	6%	-13%	6%	-1
Cc1ccc(-c2nn(-c3ccccc3)cc2C=C2C(=O)CC(C)(C)CC2=O)cc1	?	-33%	0.67µM*	-3%	-6%	-26
N#CCOc1ccc2oc(-c3ccco3)cc(=O)c2c1	1%	.	.	-4%	.	.
C=C(C)Cn1c2ccc(NC(=O)CCc3cccnc3)cc2c(=O)n1C	.	.	-3%	.	.	2
COc1cc(Br)cc(/C=N/NC(=O)Cc2ccc(C(F)(F)F)cc2[N+](=O)[O-])c1O	8%	89µM*	?	-4%	-11%	6
COc1cc(C(CC(=O)Nc2ccc(F)cc2F)N2Cc3ccccc3C2=O)cc(OC)c1OC (stereo not drawn)	-12%	-8%	.	-2%	20%	.
CCOC(=O)C(CC)Sc1nc2c(c(=O)[nH]c(=O)n2C)n1C/C=C(/C)Cl (stereo not drawn)	-3%	18µM*	2.7µM*	-5%	-11%	-53*
CC(NC(=O)Cc1ccccc1F)c1ccc(F)cc1 (stereo not drawn)	-16%	-5%[11.4 µM]	24µM*	1%	-4%	-2
O=C(CN1C(=O)/C(=C/c2ccco2)SC1=S)NC1CCS(=O)(=O)C1 (stereo not drawn)	?	?	30µM*	-14%	-34%	-27
COc1ccc(-n2c(CNC(=O)COc3ccccc3)n[nH]c2=S)cc1	-18%	11µM*	-1%	-2%	37%	3
CN1CCN(CCC(=O)N/N=C/c2ccccn2)CC1	?	7.9µM*	-1%	-21%	7%	-2
O=C(NCCCn1ccnc1)C(=O)Nc1ccccc1	-27%	79µM*	30µM*	-5%	?	4
Cc1[nH][nH]c(=O)c1[C@@H](c1ccccc1[N+](=O)[O-])C(C#N)C#N	-14%	-25%	24µM*	-3%	16%	-15
CC(NCc1cccs1)c1ccccc1 (stereo not drawn)	-36%	11%	?	10%	50%	1
COc1ccccc1-c1csc(C(C)(O)c2ccccc2)n1 (stereo not drawn)	.	.	-4%	.	.	15
COc1ccccc1CNCc1cccc(Oc2ccccc2)c1	25µM*	40µM*	-2%	-10%	-9%	7
O=C(CSc1ccsc1[N+](=O)[O-])NCc1ccccc1	?	-33%	?	-5%	5%	?
Cc1ccc(-c2ccc(CCC(=O)O)n2-c2ccc(C(C)C)cc2)cc1	40µM*	?	.	-4%	?	.
CCOC(=O)Cc1c(C)nc2c(-c3ccc(Cl)cc3)cnn2c1C	92%	30%	19µM*	-8%	59%	10
CCN(CC)c1nc2c(S(=O)(=O)c3ccc(C)cc3)nnn2c2ccsc12	-27%	-15%	.	-6%	11%	.
Oc1ccc(/C=C/c2nc(-c3ccccc3O)n(-c3ccccc3)n2)cc1	?	?	5%	-20%	-10%	.
CCOC(=O)N1CCN(c2cc(NCCC(=O)O)c3c4c(onc24)-c2ccccc2C3=O)CC1	28µM*	56µM*	22%	?	-90%	?
CCOC(=O)c1c(NC(=O)c2cc(C(C)C)on2)sc(C)c1C	-4%	15%	.	2%	-1%	.
Cc1ccc(NC(=O)CCc2ccc(S(=O)(=O)N3CCOCC3)cc2)c(O)c1	.	-12%	4%	-5%	12%	7
SMILES	BAZ2B block	JMJD2A Tudor inh	PLK1 PBD inh	GCN5L2 inh	HP1b binding inh	PI5P4K alpha inh
COc1cccc(CNC(=O)CCN2C(=O)[C@@H]3Cc4ccccc4CN3C2=O)c1	-18%	?	27µM*	-3%	?	-10
CCc1ccc(CN2CCN(S(=O)(=O)Cc3ccccc3)CC2)cc1	18µM*	0.79µM*	-6%	-4%	-51%	.
CCN(CC)S(=O)(=O)c1ccc(NCCc2ccccn2)nc1	-19%	-15%	1%	-2%	9%	2
CC(=O)c1cc(-c2ccccc2)n(CCC(=O)NC2CCCC2)c1C	50µM*	-18%	-4%	1%	6%	-5
COc1ccc(CCNC(=O)C2CCCN2C(=O)Nc2ccc(Cl)cc2)cc1OC (stereo not drawn)	-23%	-18%	4%	-5%	9%	-1
CC(=O)c1ccc(NCC(=O)N2CCN(S(=O)(=O)c3ccccc3)CC2)cc1	1%	1%	3%	-14%	34%	-1
COc1ccc(/C=C/C(=O)Nc2nc3n(n2)C(c2ccccc2)C=C(c2ccccc2)N3)cc1 (stereo not drawn)	-19%	-33%	.	-7%	27%	.
COc1ccccc1C1NC=C([N+](=O)[O-])C=C1[N+](=O)[O-] (stereo not drawn)	45µM*	?	?	-10%	?	-10
COc1ccccc1Nc1ccc(S(=O)(=O)N2CCCCC2)cc1[N+](=O)[O-]	8.9µM*	10µM*	-9%	3%	?	9
Cc1ccc(Cl)cc1NC(=O)CN(C)S(=O)(=O)c1ccc2c(c1)n(C)c(=O)c(=O)n2C	-11%	5%	.	-7%	33%	.
COc1ccc(/C=C2\SC(=O)N(CCNC(=O)Cn3[nH]c(=O)c4ccccc4c3=O)C2=O)cc1	.	-20%	-25%	1%	-21%	-7
CCC[C@@H](CN1CCC[C@H]1CN1C(N)=NC[C@@H]1Cc1ccccc1)N1C[C@@H](Cc2ccccc2)N(CCCC2CCCC2)C1=N	.	-33%	-2%	-2%	22%	-19
CC(=O)C1=C(Nc2ccc(C)cc2)CC(C)(O)C(C(C)=O)C1c1ccco1 (stereo not drawn)	79µM*	-16%	-7%	-3%	2%	0
CON(C)S(=O)(=O)c1ccc2c(c1)N(Cc1ccc(C)cc1)C(=O)C1CCCN21 (stereo not drawn)	-22%	-17%	-17%	-5%	38%	-25
COc1ccc(/C=N/NC(=O)c2ccccc2OCc2ccccc2)c(OC)c1	-7%	-15%	-10%	-10%	15%	-8
Cn1c(NCc2ccccc2F)nc2cc(-c3cccc(C(F)(F)F)c3)sc2c1=O	.	.	-2%	.	.	1
